Assay [1] can be described thus: ATG_ERE_CIS: Attagene CIS-FACTORIAL HepG2 Assay for Estrogen Response Element (ERE) (AID 2282940). The following applies: HepG2 ERE cis-reporter, Attagene RNA transcript; actives raise or lower the signal. The procedure, abridged: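 Readout: reporter mRNA induction by RT-PCR, FAM-labelled primer extension, HpaI digestion and capillary electrophoresis, 24 h after dosing transfected HepG2 cells. Endogenous transcription factors act on cis-element-regulated reporters. Gain or loss fitted against DMSO.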

Assay [2] can be described thus: ATG_Ets_CIS: Attagene CIS-FACTORIAL HepG2 Assay for human Erythroblast Transformation Specific (ETS) (AID 2282941). The conditions noted are these: HepG2 ETS cis-reporter transcription, actives raise or lower the signal. The procedure, abridged: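 Human HepG2 hepatoma cells were transiently transfected with promoter-driven reporter constructs and treated for 24 hours. Reporter transcripts were quantified by RT-PCR with fluorescent primer extension; bidirectional curve fitting used DMSO as reference.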

The target in assay [3] is Hepatocyte nuclear factor 3-beta (Homo sapiens) (UniProt Q9Y261). Put plainly: ATG_FoxA2_CIS: Attagene CIS-FACTORIAL HepG2 Assay for human Forkhead box A2 (FOXA2) (AID 2282942). The conditions noted are these: HepG2 cis-reporter transcription factor activity, 24 h; actives raise or lower the signal. In a few lines: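 HepG2 cells transiently transfected with multiple cis-regulated reporter transcription units, dosed for 24 h. Reporter mRNA measured by RT-PCR, 6-FAM labelling, HpaI digestion and capillary electrophoresis; bidirectional fitting against DMSO baseline.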

A short description of assay [4]: ATG_FoxO_CIS: Attagene CIS-FACTORIAL HepG2 Assay for human Forkhead box O (FoxO) (AID 2282943). The following applies: HepG2 Attagene cis-reporter, FoxO element, mRNA; actives raise or lower the signal. In a few lines: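 Read-out: fluorescence of 6-FAM-labelled reporter cDNA fragments resolved by capillary electrophoresis. Transiently transfected HepG2 cells were dosed for 24 h; activity fitted in both directions relative to DMSO controls.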

Assay [5] is described as follows: ATG_GATA_CIS: Attagene CIS-FACTORIAL HepG2 Assay for human GATA Binding Protein (AID 2282944). The conditions noted are these: HepG2 GATA cis-element reporter, Attagene multiplex mRNA; actives raise or lower the signal. In a few lines:
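Read-out: fluorescent reporter mRNA fragments resolved by capillary electrophoresis after RT-PCR. Human liver HepG2 cells carried transiently transfected cis-regulated reporter constructs; chemicals incubated 24 h; gain or loss of signal fitted relative to DMSO.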

Assay [6] can be described thus: ATG_GRE_CIS: Attagene CIS-FACTORIAL HepG2 Assay for human Glucocorticoid Response Elements (GRE) (AID 2282947). The conditions noted are these: HepG2 GRE cis-reporter, Attagene multiplex mRNA; actives raise or lower the signal. In a few lines:
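Endogenous transcription factor activity is read through cis-element reporter constructs transiently transfected into HepG2 cells. After 24 h treatment, labelled RT-PCR products are resolved by capillary electrophoresis; DMSO sets baseline for bidirectional curve fitting.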

Assay [7] is described as follows: ATG_ISRE_CIS: Attagene CIS-FACTORIAL HepG2 Assay for human Interferon Regulatory Factor 1 (IRF1) binding to an Interferon-Stimulated Response Element (ISRE) (AID 2282948). The following applies: HepG2 ISRE cis-reporter (Attagene), mRNA transcription readout; actives raise or lower the signal. In a few lines:
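Cell-based cis-reporter assay; HepG2; 24 h exposure; reporter mRNA by RT-PCR plus capillary electrophoresis fluorescence; activity in either direction scored relative to DMSO.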

Assay [8] in a line: ATG_M_32_CIS: Attagene CIS-FACTORIAL HepG2 Assay for M32 Transcription Factor (Internal Marker) (AID 2282949).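 Further: background control marker of the multiplexed CIS panel rather than a real target.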 The following applies: HepG2 Attagene cis-factorial M32 reporter, mRNA; actives raise or lower the signal. The procedure, abridged: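 Internal background marker read-out: RT-PCR/capillary electrophoresis fluorescence of reporter transcripts from transiently transfected HepG2 cells after 24 h chemical exposure. Activity fitted bidirectionally relative to DMSO negative control.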

Assay [9] in a line: ATG_GLI_CIS: Attagene CIS-FACTORIAL HepG2 Assay for human Zinc Finger Protein GLI1 (AID 2282945). The conditions noted are these: HepG2, Attagene cis-factorial reporter mRNA, GLI element; actives raise or lower the signal. In a few lines: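 Transiently transfected HepG2 cells report endogenous transcription factor activity via cis-element-driven reporter units. After 24 h compound exposure, reporter mRNA was measured by RT-PCR with capillary electrophoresis; bidirectional fitting against DMSO baseline.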

In assay [10] the target is Bile acid receptor (Homo sapiens) (UniProt Q96RI1). Put plainly: ATG_IR1_CIS: Attagene CIS-FACTORIAL HepG2 Assay for human Nuclear Receptor Subfamily 1 Group H Member 4 (NR1H4), IR1 submotif (AID 2282946). The conditions noted are these: IR1 reporter transcription, actives raise or lower the signal. In a few lines:
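HepG2 cells transiently transfected with multiple cis-promoter-driven reporter units to measure endogenous transcription factor activity; 24 h exposure. Reporter mRNA read by RT-PCR, FAM labelling, HpaI digestion and capillary electrophoresis. Bidirectional fit versus DMSO.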

Activity calls are given as the source filed them. How the source made its calls: active means hit-call score of the fitted dose curve at least 0.9, where 1 is the maximum; inactive means score below 0.9.

Chain of Bile acid receptor (Homo sapiens) (Q96RI1 whole entry, looked up): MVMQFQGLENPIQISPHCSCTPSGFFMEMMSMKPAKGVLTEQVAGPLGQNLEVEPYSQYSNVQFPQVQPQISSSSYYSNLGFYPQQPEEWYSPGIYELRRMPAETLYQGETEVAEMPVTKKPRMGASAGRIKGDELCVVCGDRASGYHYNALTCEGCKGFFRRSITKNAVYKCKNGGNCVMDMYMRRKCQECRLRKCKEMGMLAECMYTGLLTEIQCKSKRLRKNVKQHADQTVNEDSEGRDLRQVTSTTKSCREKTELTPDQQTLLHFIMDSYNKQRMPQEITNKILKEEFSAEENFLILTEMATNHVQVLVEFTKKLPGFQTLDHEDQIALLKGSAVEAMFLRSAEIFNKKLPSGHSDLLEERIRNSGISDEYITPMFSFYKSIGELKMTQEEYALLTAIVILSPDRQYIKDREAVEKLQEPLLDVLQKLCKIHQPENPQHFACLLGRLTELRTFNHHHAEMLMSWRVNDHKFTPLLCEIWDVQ
Chain of Hepatocyte nuclear factor 3-beta (Homo sapiens) (Q9Y261 whole entry, looked up): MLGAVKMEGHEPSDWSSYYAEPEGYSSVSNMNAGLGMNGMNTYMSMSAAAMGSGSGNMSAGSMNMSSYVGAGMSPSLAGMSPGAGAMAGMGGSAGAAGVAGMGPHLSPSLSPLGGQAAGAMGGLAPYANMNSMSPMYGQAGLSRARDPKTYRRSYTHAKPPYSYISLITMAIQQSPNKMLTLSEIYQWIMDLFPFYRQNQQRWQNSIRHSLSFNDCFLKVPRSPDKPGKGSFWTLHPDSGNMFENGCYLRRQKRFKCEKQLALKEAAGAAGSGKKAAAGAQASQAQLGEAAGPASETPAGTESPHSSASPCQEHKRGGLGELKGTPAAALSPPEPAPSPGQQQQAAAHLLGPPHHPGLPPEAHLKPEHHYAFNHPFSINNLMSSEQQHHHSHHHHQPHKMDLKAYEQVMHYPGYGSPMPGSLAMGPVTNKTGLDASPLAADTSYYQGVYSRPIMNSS

In the case of `O=P(O)(O)CN(CP(=O)(O)O)CP(=O)(O)O`, the outcome in [1], in assay [2], in [3], in assay [4], in assay [5] and in assay [6] was inactive. The molecule was classed as inactive in [7] and in assay [8].
Regarding `c1ccc(N=NNc2ccccc2)cc1`, the AC50 is 26.3 µM (active) in assay [1] and 25.7 µM (active) in [3]. For the same molecule, the result in assay [2], in [4], in [5], in assay [7] and in assay [8] was inactive.
With `CC(C)OC(=O)Nc1ccccc1`, the outcome in [1], in assay [2], in [3], in [4], in [5] and in [7] was inactive. Also, the call in assay [8] was inactive.
Regarding `Cc1ccccc1N`, the outcome in assay [2], in [3], in assay [4], in assay [5], in [9] and in [7] was inactive. In addition, the molecule was classed as inactive in assay [8].
On to `O=C1C(Cl)=C(Cl)C(=O)c2ccccc21`, for which the AC50 in assay [1] is 5.75 µM (active). The result in assay [2], in assay [3], in [4], in assay [5], in [6] and in assay [7] was inactive. In addition, the result in [8] was inactive.
On to `Oc1cccc2cccnc12`, for which the result in assay [2], in [3], in assay [4], in assay [5], in assay [9] and in [10] was inactive. Also, the result in assay [7] and in assay [8] was inactive.
On to `O=C(O)C(Cl)(Cl)Cl`, for which the molecule was called inactive in assay [2], in assay [3], in [4], in assay [5], in [9] and in assay [7]. The call in [8] was inactive.
For `CCOP(OCC)OCC`, the molecule was classed as inactive in [1], in [2], in assay [3], in [4], in assay [5] and in assay [10]. Besides, the call in assay [7] and in assay [8] was inactive.
As for `CC(C)(c1ccccc1)c1ccc(O)c(C(C)(C)c2ccccc2)c1`, the concentration at half-maximal activity (AC50) was 5.86 µM (active) in assay [1], 15.2 µM (active) in assay [4] and 2.78 µM (active) in [10]. In addition, the molecule was called inactive in [2], in assay [3], in assay [5], in assay [7] and in [8].
For `COC(=O)c1sccc1S(=O)(=O)NC(=O)Nc1nc(C)nc(OC)n1`, the AC50 in [1] was 47.4 µM (active). Besides, the molecule was called inactive in assay [2], in [3], in assay [4], in [5], in [6] and in [7]. Moreover, in [8], the molecule was classed as inactive.
`C[C@]12CCC(=O)C[C@@H]1CC[C@@H]1[C@@H]2CC[C@]2(C)[C@@H](O)CC[C@@H]12`: the call in assay [2], in assay [3], in assay [4], in assay [5], in assay [9] and in assay [7] was inactive. For the same molecule, in [8], the molecule was classed as inactive.
In the case of `O=C(O)C(F)(F)C(F)(F)C(F)(F)C(F)(F)C(F)(F)C(F)(F)F`, the molecule was called inactive in [2], in assay [3], in assay [4], in [5], in assay [9] and in assay [10]. The call in [7] and in assay [8] was inactive.
With `CCC1(c2ccc(N)cc2)CCC(=O)NC1=O` (stereo not given), the call in [1], in assay [2], in [3], in assay [4], in assay [5] and in assay [10] was inactive. Moreover, the call in assay [7] and in assay [8] was inactive.
Consider `CCN1CCC2(CC1)COc1cc3c(cc12)N(C(=O)c1ccc(-c2ccc(-c4nnc(C)o4)cc2C)cc1)CC3`, for which the outcome in [1], in [2], in assay [3], in assay [4], in [5] and in assay [10] was inactive. Moreover, the outcome in assay [7] and in assay [8] was inactive.
Take `CC12CC1(C)C(=O)N(c1cc(Cl)cc(Cl)c1)C2=O` (stereo not given): the outcome in [2], in assay [3], in assay [4], in assay [5], in assay [6] and in assay [7] was inactive. Further, in [8], the result was inactive.
Regarding `CCOP(=O)(CN(CCO)CCO)OCC`, the call in assay [1], in assay [2], in assay [3], in [4], in [5] and in assay [7] was inactive. For the same molecule, the result in assay [8] was inactive.
Regarding `C1CCC(NC2CCCCC2)CC1`, in assay [1], the AC50 was 28.8 µM (active). The outcome in assay [2], in assay [3], in assay [4], in assay [5], in assay [7] and in assay [8] was inactive.
Take `C=CCc1ccc(OC)cc1`: the call in assay [2], in assay [3], in assay [4], in assay [5], in [9] and in [7] was inactive. Also, the result in [8] was inactive.

By AC50 is commonly meant the concentration giving half of the maximal activity seen.

The values are drawn from PubChem BioAssay (EPA / NIEHS).
